Unmarked numbers belong to inactive results.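 The calls were made as follows: active = growth AUC significantly below the DMSO wells by Dunnett test; inactive = the rest.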

In the experiment the test system is Flavobacterium 2 (Flavobacterium succinicans). In words: relative growth (AUC of 72 h growth curve relative to DMSO control, dAUC) (ratio); higher = more growth (less inhibition), active = hit call of the paper. The note with it: 20 µM. An outline of the steps:
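Growth was followed as A600, read hourly for 72 h on a plate reader after brief shaking. Isolates from Icelandic stream sediments and Silwood Park soil, and whole sediment communities, were first grown to carrying capacity in Luria–Bertani medium and then diluted 1:100 into 96-well plates with each chemical at 20 µM (1% DMSO). Relative growth (dAUC) is the spline-integrated area under the curve scaled to the mean of the DMSO controls, and the values are averages of three biological replicates.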
On to `CNC(=O)CSP(=S)(OC)OC`, for which the relative growth is 0.966.

For `N#CCNC(=O)c1cnccc1C(F)(F)F`, the relative growth was 0.944.

`COP(=O)(OC)OC=C(Cl)Cl`: the relative growth is 0.965. As for `CCc1cc(C)cc(CC)c1-c1c(OC(=O)C(C)(C)C)n2n(c1=O)CCOCC2`, the relative growth was 0.943.

Consider `CCOc1ccc(C(C)(C)COCc2cccc(Oc3ccccc3)c2)cc1`, for which the relative growth is 0.958. Consider `COc1ncc(F)c2nc(S(=O)(=O)Nc3c(F)cccc3F)nn12`, for which the relative growth is 1.06. Consider `O=[N+]([O-])c1cc(C(F)(F)F)c(Cl)c([N+](=O)[O-])c1Nc1ncc(C(F)(F)F)cc1Cl`, for which the relative growth is 0.00437 (active). Consider `COP(=S)(OC)Oc1ccc(SC)c(C)c1`, for which the relative growth is 0.998.

With `CCCCCCCCCCCCNC(=N)N`, the relative growth is 0.832. Turning to `CC(C)NC(=O)N1CC(=O)N(c2cc(Cl)cc(Cl)c2)C1=O`, the relative growth is 0.973. As to `CCCCOC(=O)[C@H](C)Oc1ccc(Oc2ccc(C#N)cc2F)cc1`, the relative growth is 0.955.

Regarding `CCc1cccc(C)c1N(C(=O)CCl)[C@@H](C)COC`, the relative growth is 0.967. `CC(C1CC1)C(O)(Cn1cncn1)c1ccc(Cl)cc1` (configuration not stated): the relative growth was 0.955. Consider `CC(COc1ccc(Oc2ccccc2)cc1)Oc1ccccn1` (configuration not stated), for which the relative growth is 1.02.

In the case of `CCNc1nc(Cl)nc(NC(C)C)n1`, the relative growth is 0.972.

On to `N#C/N=C1\SCCN1Cc1ccc(Cl)nc1`, for which the relative growth is 1.04.

Take `CCCC1COC(Cn2cncn2)(c2ccc(Cl)cc2Cl)O1` (configuration not stated): the relative growth is 0.856. Take `COc1cc(C)c(C(=O)c2c(OC)ccc(Br)c2C)c(OC)c1OC`: the relative growth is 1.02.

Consider `C/C(=N\C#N)N(C)Cc1ccc(Cl)nc1`, for which the relative growth was 1.02. With `CCCCN(CCCC)SN(C)C(=O)Oc1cccc2c1OC(C)(C)C2`, the relative growth was 0.985. Turning to `N#Cc1c(Cl)c(Cl)c(Cl)c(C#N)c1Cl`, the relative growth was 0.543 (active). In the case of `Cc1nc(N(C)C)nc(OC(=O)N(C)C)c1C`, the relative growth was 0.965.

Consider `CC(C)CC(C)c1sccc1NC(=O)c1cn(C)nc1C(F)(F)F` (configuration not stated), for which the relative growth is 0.921. Turning to `Fc1ccc(Oc2ccnc3cc(Cl)cc(Cl)c23)cc1`, the relative growth is 1.01. Take `CC1(C)C(C=C(Cl)Cl)C1C(=O)OCc1cccc(Oc2ccccc2)c1` (configuration not stated): the relative growth is 0.958. For `Oc1ccccc1-c1ccccc1` the value was 0.946; for `CCC(C)c1ccccc1OC(=O)NC` (configuration not stated), 1.02; for `CN/C(=N\[N+](=O)[O-])NCc1cnc(Cl)s1`, 0.939. In the case of `O=C(O)c1nc(Cl)ccc1Cl`, the relative growth was 0.962. For the compound `CC1(C)[C@H](/C=C(\Cl)C(F)(F)F)[C@@H]1C(=O)OC(C#N)c1cccc(Oc2ccccc2)c1` (some centres not stated), the relative growth was 0.995. For `O=C(NC(=O)c1c(F)cccc1F)Nc1ccc(OC(F)(F)C(F)OC(F)(F)F)c(Cl)c1` (configuration not stated) the value was 0.969. Turning to `O=C1C=C(N(Cc2ccc(Cl)nc2)CC(F)F)CO1`, the relative growth is 0.993. On to `O=C(O)COc1ccc(Cl)cc1Cl`, for which the relative growth was 1.02. As for `COc1ccc(C(=CC(=O)N2CCOCC2)c2ccc(Cl)cc2)cc1OC` (mixture of isomers), the relative growth was 0.979. Consider `CCN(CC)c1nc(C)cc(OP(=S)(OC)OC)n1`, for which the relative growth is 0.995. To `Oc1ccc(Cl)cc1Cc1cc(Cl)ccc1O` belongs 0.00242 (active); to `N#CC(CCc1ccc(Cl)cc1)(Cn1cncn1)c1ccccc1` (configuration not stated), 0.856.

Source of the values: the supplement of paper PMC12067926.
